Laboratory results published in PubChem BioAssay (NCI).
About 83,000 compounds went through this panel and 20% of them were active in at least one assay; those are over-represented in the sample as a whole.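 Results are percent growth after 48 hours of single-concentration exposure. 100 means growth as in untreated cells, lower positive values show inhibition; negative values down to -100 show cell death.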 Unmarked numbers belong to inactive results. Calls of active or inactive are those of the source.

tested on: HCT-15 colon; experiment: NCI-60 one-dose screen, 48 h (100 = growth as untreated, 0 = no growth, -100 = all killed); conditions: 10 µM unless noted
Method: Growth inhibition of the HCT-15 human tumor cell line is measured as a screen for anti-cancer activity. Cells are grown in 96 well plates and exposed to the test compound for 48 hours. Compounds are tested at a single concentration, which is 10^-5 M for most compounds. The reported endpoint is percent growth (GI% or GIPRCNT), where numbers from 0 - 100% represent growth inhibition, and numbers from -100% - 0 represent cell death. For example, a value of 40 represents 60% growth inhibition. A value of 0 means no net growth occurred over the course of the experiment. A value of -40 indicates 40% of cells at the beginning of the experiment died by the end of the experiment. A value of -100 means all cells are dead at the end of the experiment.
NCI-60 Human Tumor Cell Lines Screen was performed using the standard one-dose NCI protocol, which is described in more detail at https://dtp.cancer.gov/discovery_development/nci-60/default.htm.
Compounds with GIPRCNT values below 10 were considered active. Activity score was based on GIPRCNT using the following formula: […]
Score is 0 for GIPRCNT values of 100 or above, 50 for GIPRCNT values of 0, and 100 for GIPRCNT values of -100.

| SMILES | growth |
| --- | --- |
| CC(C)(CNC1CCCCC1)OC(=O)c1ccccc1 | 97.7% |
| Oc1ccc(CN(Cc2ccc(C(F)(F)F)cc2)Cc2ccc(O)c3ncccc23)c2cccnc12 | 20.5% |
| Cc1cc2cn3c4ccc(O)cc4nc(N)c3c2cc1C | 7.85% (active) |
| CCCC(=O)Nc1ccccc1C(=O)O | 95.4% |
| CCOC(=O)c1ccc2n1CCCc1cnc(NC(C)=O)nc1-2 | 107% |
| Nc1nc(-c2cccc(Br)c2)cc(-c2cc3ccccc3oc2=O)n1 | 106% |
| C=CCC(CCC(CC=C)C(=O)OCC)C(=O)OCC (stereo not given) | 105% |
| CCOC(=O)C1C(=O)C(=O)N(C(C)C)C1C(=O)OCC (stereo not given) | 94.1% |
| O=C(/C=C1\C(=O)N(Cc2ccccc2)c2ccccc21)c1ccc(OCCN2CCCCC2)cc1 | -49.9% (active) |
| COc1ccc(-c2nnc(SCC(=O)Nc3ccc(C(=O)/C=C/c4cc(OC)c(OC)c(OC)c4)cc3)n2-c2ccccc2)cc1OC | 8.91% [100 µM] (active) |
| Cc1ccc2c(c1)C(=O)CCS2 | 90.8% |
| C/C(=N\Nc1ccc(Cl)cn1)c1ccc2ccccc2n1 | 13.4% |
| C/C=C/C/C=C/[C@H](C)C[C@H](O)[C@@H]1C[C@@H]2O[C@H]2/C=C/[C@H](O)[C@@H](O)/C=C/C[C@H](C)CC(=O)O1 | 66.1% |
| CCCCCCCCCCCCCCCCCCOP(=O)(O)O | 107% |
| CC(=O)CC(=O)OC/C=C(/C)CCC=C(C)C | 102% |
| N#Cc1c(N)nc(Nc2nc3ccccc3[nH]2)nc1-c1ccc(Cl)cc1 | 109% |
| COC(=O)c1ccc2[nH]c(O)c(C(=Nc3ccc(N(C)C(=O)CN4CCN(C)CC4)cc3)c3ccc(OC)cc3)c2c1 | 10.4% |
| CCCCCCC(C)N(CC(C)(C)O)C(=O)c1ccc([N+](=O)[O-])cc1 (stereo not given) | 104% |
| Oc1ccccc1\C=N/N=C/C=C/c1ccccc1 | 103% |
| O=P(OCCCl)(OCCCl)C(O)c1ccccc1Cl (stereo not given) | 99.5% |

| SMILES | growth |
| --- | --- |
| O=c1c2c(c3ccccc3n1-c1ccccc1)NC(=S)NC2c1ccccc1 (stereo not given) | 97.1% |
| O=C(C(=O)N1CCOCC1)c1ccc(O[C@H]2O[C@H](CO)[C@@H](O)[C@H](O)[C@@H]2O)cc1 | 97.4% |
| O=C(Nc1ccc(-n2cc(-c3ccncc3)c(-c3ccc(Cl)c(O)c3)n2)cc1)c1ccc(Cl)c(C(F)(F)F)c1 | -28% (active) |
| COc1ccc2sc(-n3nc4nc5n(c(=O)c4c3N)-c3ccccc3Sc3ccccc3-5)nc2c1 | 82.6% |
| Cn1cnc2nc[nH]c2c1=S | 101% |
| O=C1/C(=C\c2cn(-c3nc(N4CCOCC4)nc(N4CCOCC4)n3)c3ccccc23)c2ccccc2N1c1c(Cl)cccc1Cl | 64.5% |
| c1ccc2[nH]c(-c3ccc(OCCCCCOc4ccc(-c5nc6ccccc6[nH]5)cc4)cc3)nc2c1 | 16.7% |
| Cc1ncc(C(=O)Nc2ccc(CN3CCN(C)CC3)c(C(F)(F)F)c2)cc1C#Cc1c(N)ncc2ccc(F)cc12 | -93.2% (active) |
| COc1ccc2cn3c4ccc(O)cc4[nH]c(=O)c3c2c1 | 17.8% |
| Cn1c2ccccc2c2ccccc21 | 107% |
| BrCCCOc1ccc(Oc2ccc(OCCCBr)cc2)cc1 | 93.3% |
| COc1ccccc1Cn1cc2c(c1)-c1oncc1CC2 | 15.7% |
| O=[N+]([O-])c1ccc(-c2ncc(-c3ccc(O)cc3O)[nH]2)cc1 | 100% |
| O=C(Nc1ccc(Cl)cn1)C1(c2ccccc2)CCCCC1 | 112% |
| O=Nc1c(-c2c(O)[nH]c3cc(Br)ccc23)[nH]c2ccccc12 | 1.93% (active) |
| COc1cc(Cn2ccc3c2-c2oncc2CC3)cc(OC)c1 | 27.2% |
| Oc1ccc(Br)cc1/C=N/NC(=S)NC12CC3CC(CC(C3)C1)C2 | 9.35% (active) |
| NC(=O)CC(NC(=O)COc1ccc(Cl)cc1Cl)C(=O)O (stereo not given) | 112% |
| Cc1ccc(C(=O)Nc2ccc(CN3CCN(C)CC3)c(C(F)(F)F)c2)cc1C#Cc1cnc(N)c2ccc(C#N)cc12 | 23.2% |
| Cc1ccc(OCCn2ccc(=O)n(CCOc3ccc(Cl)cc3C(=O)c3cc(C)cc(C)c3)c2=O)cc1 | 27.8% |
